# Reference: PubChem BioAssay AID2289 (National Center for Advancing Translational Sciences (NCATS), 2010)
# About 3,300 (0.97%) of roughly 340,000 compounds were called active. Not shown: some 9% with an inconclusive outcome. The call rests on the fitted dose curve; in most records, active means well fitted inhibition curve with a large enough effect; inconclusive means small, poorly fitted or top-dose-only effect, or effect the other way; inactive means flat fitted curve, though single readings scatter. Some of the results follow.
# Experiment: qHTS Assay for Modulators of miRNAs and/or Inhibitors of miR-21; further: nearly all actives have a fitted effect of over 55% in size
# Details: HeLa miR-21-FLuc reporter, luciferase luminescence, 48 h; actives lower the signal
# Text: MLSCN Grant: 1 R21 NS059478-01 Assay Provider: Qihong Huang, The Wistar Institute NCGC Assay Overview: MicroRNAs (miRNAs) are endogenously encoded small (~20-25 nucleotides), nonprotein-coding RNAs that are involved in post-transcriptional repression of target messenger RNAs (mRNAs) (Le and Hannon, 2004). Estimated to be involved in the regulation of 30% of all protein-coding mRNAs (Filipowicz et al., 2008), miRNAs play a significant role in many biological processes including cellular differentiation and tissue development (Ghildiyal and Zamore, 2009).
# NCGC Assay Protocol Summary: Reagents: HeLa cells stably expressing firefly luciferase (FLuc) under the control of a CMV promoter (upstream) and a miR-21 binding sequence directly downstream of the gene. These cells endogenously express miR-21. Control compounds used were compound C3 (provided by collaborator), N6-phenyladenosine (MP Biomedicals, 0215379625), and DMSO. Assay Summary: 6uL of HeLa miR-21-FLuc cells in assay buffer (DMEM, Invitrogen #21063-029; 10% FBS, HyClone #SH30071.03) were dispensed at 2000cells/well (3.3 x 10^5 cells/mL) into Greiner solid-white TC-treated 1536-well plates using a Multidrop Combi (Thermo Fisher Scientific). Plates were incubated for one hour at 37 degree Celsius, 95% humidity, 5% CO2. These assay plates were then treated with 23nL of compound or DMSO using a Kalypsys pin tool, which allows for delivery of a 24-point titration of each compound to the assay plate, with a final compound concentration ranging from approximately 40uM to 5pM. Assay plates were then incubated for 48 hours. After incubation, plates were allowed to come to RT for one hour prior to delivery of 3uL of 3X luciferase detection reagent. After a 15 minute incubation to allow for cell lysis, luciferase activity was measured using a ViewLux CCD imager (PerkinElmer), with an average exposure time of 2-12 seconds. Keywords: NIH Roadmap, MLPCN, MLSMR, qHTS, miR-21, microRNA, firefly luciferase, FLuc.
# Potency means the concentration at half of the fitted maximal effect.
row,Structure (SMILES),Potency
1,COc1ccccc1N=Nc1c(O)[nH]c(=S)[nH]c1=O,13.1 µM (active)
2,Cc1ccnc(SCc2nc3ccccc3s2)n1,7.36 µM (active)
3,O=c1c2ccccc2[nH]c(=S)n1-c1ccc2c(c1)OCCO2,7.36 µM (active)
4,O=C(c1cc(-c2cccc(Cl)c2)on1)N1CCOCC1,8.26 µM (active)
5,COc1ccc(NC(=O)CCCn2c(=O)oc3ccccc32)cc1Cl,9.27 µM (active)
6,c1ccc(-c2nc(N3CCOCC3)s[n+]2-c2ccccc2)cc1,13.1 µM (active)
7,Cn1cnc2cc(NC(=O)c3ccc(Cl)cc3)ccc21,1.85 µM (active)
8,Cc1ccc(-c2nc(N3CCOCC3)s[n+]2-c2ccccc2)cc1,5.21 µM (active)
9,Cc1nc2ccc(NC(=O)C3COc4ccccc4O3)cc2s1 (stereo unspecified),7.36 µM (active)
10,O=C(CSCc1ccccc1)Nc1ccc2c(c1)OCO2,5.21 µM (active)
11,Cc1nc2ccc(NC(=O)c3ccc(Cl)s3)cc2s1,2.93 µM (active)
12,Cn1nnc2cc(NC(=O)Nc3cccc(Cl)c3)ccc21,1.47 µM (active)
13,CC(=O)Nc1ccccc1C(=O)OCC(=O)c1ccccc1Cl,14.7 µM (active)
14,CCN(CC)c1ccc(/C=C2\C(=O)NC(=S)N(C)C2=O)o1,1.31 µM (active)
15,Cc1cnn(-c2cc(Oc3ccccc3)ncn2)c1,16.5 µM (active)
16,CN1C(=O)/C(=C/c2ccc(N3CCCCCC3)o2)C(=O)NC1=S,0.826 µM (active)
17,Cc1cccc(OCCn2c(=O)oc3ccc(C)cc32)c1,14.7 µM (active)
18,O=C(NNc1c(F)c(F)cc(F)c1F)c1cc2ccccc2oc1=O,8.26 µM (active)
19,Cc1cc(C(=O)Nc2ccccc2)nn1C(C)(C)C,2.07 µM (active)
20,Cc1nc(Cl)sc1C(=O)Nc1ccc2ccccc2c1,5.85 µM (active)
21,COc1ccc(CNC(=O)c2ccc(C(C)C)cc2)cc1,3.29 µM (active)
